Measured values as given in PubChem BioAssay (NCI).
The panel holds about 83,000 compounds, 20% with a hit somewhere; the sample as a whole holds those more often.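 Single-concentration screen, 48 h exposure, 96-well plates. Endpoint: percent growth. Below 10 = active.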 Activity calls are given as the source filed them.

What was measured:
Assay in all cases: NCI-60 one-dose screen, 48 h (100 = growth as untreated, 0 = no growth, -100 = all killed)
SK-MEL-2 melanoma = settings: 10 µM unless noted
EKVX NSCLC = settings: 10 µM unless noted
SN12C renal = settings: 10 µM unless noted
UO-31 renal = settings: 10 µM unless noted
TK-10 renal = settings: 10 µM unless noted
ACHN renal = settings: 10 µM unless noted
CAKI-1 renal = settings: 10 µM unless noted
A498 renal = settings: 10 µM unless noted
MOLT-4 leukemia = settings: 10 µM unless noted
SR leukemia = settings: 10 µM unless noted
RPMI-8226 leukemia = settings: 10 µM unless noted
OVCAR-8 ovarian = settings: 10 µM unless noted
OVCAR-5 ovarian = settings: 10 µM unless noted
OVCAR-4 ovarian = settings: 10 µM
SK-OV-3 ovarian = settings: 10 µM unless noted
IGROV1 ovarian = settings: 10 µM unless noted
OVCAR-3 ovarian = settings: 10 µM unless noted
HS 578T breast = settings: 10 µM unless noted
NCI/ADR-RES ovarian = settings: 10 µM unless noted
CCRF-CEM leukemia = settings: 10 µM unless noted

Measured: growth

COc1cc2c(cc1OC(C)=O)C(=O)CCCC2
inactive: SK-MEL-2 melanoma 99.3% | EKVX NSCLC 104% | SN12C renal 112% | UO-31 renal 88.4% | TK-10 renal 118% | ACHN renal 92.5% | CAKI-1 renal 73.8% | A498 renal 68.3% | MOLT-4 leukemia 115% | SR leukemia 121% | RPMI-8226 leukemia 109% | OVCAR-8 ovarian 98.3% | OVCAR-5 ovarian 103% | OVCAR-4 ovarian 95.1% | SK-OV-3 ovarian 117% | IGROV1 ovarian 78.8% | OVCAR-3 ovarian 114% | HS 578T breast 84.3% | NCI/ADR-RES ovarian 97.7%

CCOC(=O)c1nn(C2CCCCO2)c2ccc(NS(=O)(=O)c3ccc(C)cc3)cc12 (stereo not drawn)
inactive: SK-MEL-2 melanoma 106% | EKVX NSCLC 102% | SN12C renal 93.6% | UO-31 renal 82.7% | TK-10 renal 111% | ACHN renal 94.3% | CAKI-1 renal 77.8% | A498 renal 62.9% | CCRF-CEM leukemia 98.9% | SR leukemia 107% | RPMI-8226 leukemia 98.3% | OVCAR-8 ovarian 96.9% | OVCAR-5 ovarian 110% | OVCAR-4 ovarian 87.2% | IGROV1 ovarian 102% | OVCAR-3 ovarian 104% | HS 578T breast 94.9% | NCI/ADR-RES ovarian 99.6%

CCOC(=O)C(c1ccccc1)N1C(=O)c2ccccc2C1=O (stereo not drawn)
inactive: SK-MEL-2 melanoma 104% | EKVX NSCLC 91.4% | SN12C renal 104% | UO-31 renal 91.4% | TK-10 renal 106% | ACHN renal 102% | CAKI-1 renal 86.4% | A498 renal 89.3% | CCRF-CEM leukemia 102% | SR leukemia 115% | RPMI-8226 leukemia 98% | OVCAR-8 ovarian 99.7% | OVCAR-5 ovarian 99.7% | OVCAR-4 ovarian 97.7% | SK-OV-3 ovarian 95.4% | IGROV1 ovarian 96.5% | HS 578T breast 92.3% | NCI/ADR-RES ovarian 99.3%

C=C(C)[C@@H]1CC[C@]2(C(N)=O)CC[C@]3(C)[C@H](CC[C@@H]4[C@@]5(C)CC[C@H](O)C(C)(C)[C@@H]5CC[C@]43C)[C@@H]12
active: SK-MEL-2 melanoma -31.2% [100 µM] | EKVX NSCLC -10.3% [100 µM] | SN12C renal -45.8% [100 µM] | UO-31 renal -100% [100 µM] | TK-10 renal -69.8% [100 µM] | ACHN renal -80.3% [100 µM] | CAKI-1 renal -64.3% [100 µM] | A498 renal -28.3% [100 µM] | CCRF-CEM leukemia 3.11% [100 µM] | RPMI-8226 leukemia -19.8% [100 µM] | OVCAR-8 ovarian -64.8% [100 µM] | OVCAR-5 ovarian -21.6% [100 µM] | SK-OV-3 ovarian -45.7% [100 µM] | IGROV1 ovarian -58.1% [100 µM] | OVCAR-3 ovarian -46.6% [100 µM] | HS 578T breast -1.7% [100 µM] | NCI/ADR-RES ovarian -8.91% [100 µM]
inactive: SR leukemia 15.5% [100 µM]

Cc1ccc(S(=O)(=O)Oc2ccc([N+](=O)[O-])cc2[N+](=O)[O-])cc1
inactive: SK-MEL-2 melanoma 78.8% | EKVX NSCLC 101% | SN12C renal 32.7% | UO-31 renal 73.6% | TK-10 renal 110% | ACHN renal 104% | CAKI-1 renal 82.3% | A498 renal 94.3% | CCRF-CEM leukemia 23% | SR leukemia 56.6% | RPMI-8226 leukemia 53.2% | OVCAR-8 ovarian 78.8% | OVCAR-5 ovarian 111% | OVCAR-4 ovarian 63.6% | SK-OV-3 ovarian 119% | OVCAR-3 ovarian 107% | HS 578T breast 123% | NCI/ADR-RES ovarian 85.1%

CCOC(=O)c1c[nH]n2c(=S)ncnc12
inactive: SK-MEL-2 melanoma 94.8% | EKVX NSCLC 108% | SN12C renal 99.4% | UO-31 renal 84.8% | TK-10 renal 99.6% | ACHN renal 99.7% | CAKI-1 renal 102% | A498 renal 98.5% | MOLT-4 leukemia 90.7% | SR leukemia 107% | RPMI-8226 leukemia 107% | OVCAR-8 ovarian 104% | OVCAR-5 ovarian 103% | OVCAR-4 ovarian 101% | SK-OV-3 ovarian 103% | IGROV1 ovarian 121% | OVCAR-3 ovarian 99.5% | HS 578T breast 118% | NCI/ADR-RES ovarian 99.1%

Cc1ccc(S(=O)(=O)NCCCNc2nccc(-c3c(-c4cccc(F)c4)nc4occn34)n2)cc1
inactive: SK-MEL-2 melanoma 87.8% | EKVX NSCLC 78.7% | SN12C renal 70.1% | UO-31 renal 43.6% | TK-10 renal 79.8% | ACHN renal 80.9% | CAKI-1 renal 53.4% | A498 renal 57.5% | CCRF-CEM leukemia 42.2% | SR leukemia 87.9% | RPMI-8226 leukemia 54.8% | OVCAR-8 ovarian 65% | OVCAR-5 ovarian 96.5% | OVCAR-4 ovarian 73.4% | SK-OV-3 ovarian 68.3% | IGROV1 ovarian 48.1% | OVCAR-3 ovarian 89.7% | HS 578T breast 68% | NCI/ADR-RES ovarian 85%

C[n+]1c(-c2ccccc2)c2cc(N)ccc2c2ccccc21
inactive: SK-MEL-2 melanoma 19.6% | EKVX NSCLC 26.6% | UO-31 renal 89.9% | TK-10 renal 90.4% | ACHN renal 95.7% | CAKI-1 renal 110% | A498 renal 126% | CCRF-CEM leukemia 50.9% | SR leukemia 21.9% | RPMI-8226 leukemia 17.7% | OVCAR-8 ovarian 34% | OVCAR-5 ovarian 107% | OVCAR-4 ovarian 29.8% | IGROV1 ovarian 23.6% | OVCAR-3 ovarian 69.7% | HS 578T breast 27.1% | NCI/ADR-RES ovarian 100%
active: SN12C renal 4.79%

CC1Cc2ccc(OCCN(C)C)cc2C1=O (stereo not drawn)
inactive: SK-MEL-2 melanoma 91.9% | EKVX NSCLC 109% | SN12C renal 101% | UO-31 renal 88.1% | TK-10 renal 84.6% | ACHN renal 106% | CAKI-1 renal 98% | A498 renal 91.2% | MOLT-4 leukemia 102% | SR leukemia 101% | RPMI-8226 leukemia 88.4% | OVCAR-8 ovarian 101% | OVCAR-5 ovarian 105% | OVCAR-4 ovarian 110% | SK-OV-3 ovarian 97.8% | IGROV1 ovarian 106% | OVCAR-3 ovarian 110% | HS 578T breast 97.3% | NCI/ADR-RES ovarian 107%

COc1ccc2nc3cc(Cl)ccc3c(Nc3ccc(O)c(CN4CCCC4)c3)c2c1
inactive: EKVX NSCLC 51.3% | SN12C renal 47.8% | TK-10 renal 10.2% | A498 renal 62.3% | OVCAR-5 ovarian 57.4% | SK-OV-3 ovarian 73.2%
active: SK-MEL-2 melanoma -57.6% | UO-31 renal -46.2% | ACHN renal -38.9% | CAKI-1 renal 8.96% | CCRF-CEM leukemia -6.84% | SR leukemia 0.0468% | RPMI-8226 leukemia -25.2% | OVCAR-8 ovarian -2.17% | OVCAR-4 ovarian -4.45% | IGROV1 ovarian -26.3% | OVCAR-3 ovarian -32.1% | NCI/ADR-RES ovarian 3.27%

O=C1Nc2ccccc2/C1=C/C(=O)c1ccc(N2CCOCC2)cc1
inactive: SK-MEL-2 melanoma 99% | EKVX NSCLC 98% | SN12C renal 93.7% | UO-31 renal 59.6% | TK-10 renal 102% | ACHN renal 72.7% | CAKI-1 renal 78.4% | A498 renal 89.7% | SR leukemia 26.7% | RPMI-8226 leukemia 79.6% | OVCAR-8 ovarian 82.9% | OVCAR-5 ovarian 96.9% | SK-OV-3 ovarian 106% | IGROV1 ovarian 70.3% | OVCAR-3 ovarian 60.9% | HS 578T breast 84% | NCI/ADR-RES ovarian 100%
active: CCRF-CEM leukemia 9.92%

CCN(CC)CCCCCCNc1cccc2cc(Br)cnc12
inactive: SK-MEL-2 melanoma 21.7% | EKVX NSCLC 93.1% | SN12C renal 104% | UO-31 renal 61% | TK-10 renal 58.7% | ACHN renal 104% | CAKI-1 renal 62.3% | A498 renal 86.3% | SR leukemia 28.4% | RPMI-8226 leukemia 68% | OVCAR-8 ovarian 80.2% | OVCAR-5 ovarian 117% | OVCAR-4 ovarian 87.5% | SK-OV-3 ovarian 111% | IGROV1 ovarian 60% | OVCAR-3 ovarian 84.2% | NCI/ADR-RES ovarian 79.9%
active: MOLT-4 leukemia 9.09%

CCOC(CNC(=O)c1cccc([N+](=O)[O-])c1)OCC
inactive: SK-MEL-2 melanoma 97.2% | EKVX NSCLC 97.4% | SN12C renal 92.7% | UO-31 renal 81.8% | TK-10 renal 82.8% | ACHN renal 108% | CAKI-1 renal 89.9% | A498 renal 84.5% | CCRF-CEM leukemia 111% | SR leukemia 95.4% | RPMI-8226 leukemia 141% | OVCAR-8 ovarian 95.3% | OVCAR-5 ovarian 101% | OVCAR-4 ovarian 109% | SK-OV-3 ovarian 108% | OVCAR-3 ovarian 96.5% | NCI/ADR-RES ovarian 97.9%

CC1=CC[C@@H]2C(C)(C)C(=O)CC[C@@]2(C)[C@@H]1COc1ccc2ccc(=O)oc2c1
inactive: SK-MEL-2 melanoma 77% | EKVX NSCLC 71.4% | SN12C renal 76.1% | UO-31 renal 39% | TK-10 renal 82% | ACHN renal 74.2% | CAKI-1 renal 47.3% | A498 renal 75.3% | MOLT-4 leukemia 39.1% | SR leukemia 77.9% | RPMI-8226 leukemia 45.9% | OVCAR-8 ovarian 51.1% | OVCAR-5 ovarian 98% | OVCAR-4 ovarian 23.1% | IGROV1 ovarian 77.9% | OVCAR-3 ovarian 72.5% | HS 578T breast 77.6% | NCI/ADR-RES ovarian 28.4%

COc1ccc(-c2nc3ccccn3c2/C=C/C(=O)c2cc(OC)c(OC)c(OC)c2)cc1OC
active: SK-MEL-2 melanoma -28.5% | CAKI-1 renal 8.16% | RPMI-8226 leukemia -26% | SK-OV-3 ovarian 6.61% | OVCAR-3 ovarian 9.08% | HS 578T breast 6.05% | NCI/ADR-RES ovarian -4.39%
inactive: EKVX NSCLC 28.5% | SN12C renal 31% | UO-31 renal 17% | TK-10 renal 43% | ACHN renal 19.9% | CCRF-CEM leukemia 16.4% | MOLT-4 leukemia 25.5% | SR leukemia 27% | OVCAR-8 ovarian 14.1% | OVCAR-5 ovarian 24.5% | OVCAR-4 ovarian 17.8%
